Results on seven molecules are retold here after PubChem BioAssay (EPA / NIEHS).

A word on the AC50: it is the midpoint of the concentration-response curve, whichever way the signal moves.

Read-out in assay [1]: Intercellular Adhesion Molecule 1 (ICAM1), ICAM1 (gene 3383)
Nature of the assay: BSK_3C_ICAM1: BioMAP Diversity Plus: 3C Assay for Intercellular Adhesion Molecule 1 (ICAM1) Biomarker Activity (AID 2283003). To be noted: primary human endothelial cells (HUVEC); actives raise or lower the signal. An outline of the steps:
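Primary human umbilical vein endothelial cells in the BioMAP 3C system were exposed to chemicals for 24 h, then ICAM-1 was quantified by ELISA. Activity was fitted bidirectionally against the DMSO negative control baseline.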

Assay [2] addresses Peroxisome proliferator-activated receptor gamma (Homo sapiens) (UniProt P37231). Briefly: ATG_PPARg_TRANS: Attagene TRANS-FACTORIAL HepG2 Assay for human Peroxisome Proliferator-activated Receptor-gamma (PPARg) (AID 2283007; active = hit-call score of the fitted dose curve at least 0.9, where 1 is the maximum). The method, boiled down: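 HepG2 cells are transiently transfected with GAL4-UAS reporter units driven by chimeric NR-Gal4 fusions and dosed for 24 h. Reporter mRNA is quantified by RT-PCR, 6-FAM labelling, HpaI digestion and capillary electrophoresis. Induction is scored against DMSO.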

For assay [3], the target named is Nuclear receptor subfamily 1 group I member 2 (Homo sapiens) (UniProt O75469). Nature of the assay: ATG_PXR_TRANS: Attagene TRANS-FACTORIAL HepG2 Assay for human Pregnane X Receptor (PXR) (AID 2283008; active = hit-call score of the fitted dose curve at least 0.9, where 1 is the maximum). The method, boiled down: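 HepG2 cells transiently transfected with GAL4-UAS reporter units and PXR-Gal4 chimera, exposed 24 h. Reporter mRNA quantified by RT-PCR, fluorescent labelling, HpaI digestion and capillary electrophoresis; gain of signal vs DMSO.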

For assay [4], the target named is Retinoic acid receptor RXR-alpha (Homo sapiens) (UniProt P19793). Briefly: ATG_RXRa_TRANS: Attagene TRANS-FACTORIAL HepG2 Assay for human Retinoid X Receptor alpha (RXRa) (AID 2283012; active = hit-call score of the fitted dose curve at least 0.9, where 1 is the maximum). The method, boiled down: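 HepG2 cells transiently transfected with multiplexed GAL4-UAS reporter units and chimeric NR-GAL4 fusions, dosed 24 h. Reporter mRNA measured by RT-PCR, FAM labelling, HpaI digestion and capillary electrophoresis; gain-of-signal fitted relative to DMSO baseline.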

Assay [5] deals with human Retinoid X Receptor beta (RXRb), RXRB (gene 6257) (UniProt P28702). Briefly: ATG_RXRb_TRANS: Attagene TRANS-FACTORIAL HepG2 Assay for human Retinoid X Receptor beta (RXRb) (AID 2283013; active = hit-call score of the fitted dose curve at least 0.9, where 1 is the maximum). The method, boiled down:
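HepG2 cells transiently transfected with multiplexed reporter units driven by GAL4-UAS and exogenous chimeric NR-Gal4 proteins; treated 24 h. Reporter mRNA measured by RT-PCR, 6-FAM labelling and capillary electrophoresis; gain-of-signal fitted versus DMSO baseline.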

Read-out in assay [6]: E-selectin (Homo sapiens) (UniProt P16581)
Nature of the assay: BSK_3C_Eselectin: BioMAP Diversity Plus: 3C Assay for Eselectin Biomarker Activity (AID 2283015).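 For outcome: cell surface E-selectin protein quantified by ELISA 24 h after dosing.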 To be noted: primary human endothelial cells (HUVEC); actives raise or lower the signal. An outline of the steps:
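Primary human umbilical vein endothelial cells (3C system), read 24 h after compound addition; E-selectin measured by ELISA. Bidirectional curve fitting against DMSO baseline; cytotoxicity by parallel SRB total-protein staining.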

Read-out in assay [7]: Interleukin-1 alpha (IL1a), IL1A (gene 3552)
Briefly: BSK_BE3C_IL1a: BioMAP Diversity Plus: BE3C Assay for Interleukin-1 alpha (IL1a) Biomarker Activity (AID 2283016). To be noted: primary human bronchial epithelial cells; actives raise or lower the signal. The method, boiled down: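 Human primary bronchial epithelial cells (BE3C system) were dosed with compound and IL-1a measured by ELISA 24 h later. Activity was fitted bidirectionally against DMSO baseline; cytotoxicity was tracked in parallel cultures by SRB total-protein staining.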

Read-out in assay [8]: Monocyte Chemoattractant Protein-1 (MCP1), CCL2 (gene 6347)
Briefly: BSK_3C_MCP1: BioMAP Diversity Plus: 3C Assay for Monocyte Chemoattractant Protein-1 (MCP1) Biomarker Activity (AID 2283017). To be noted: primary human endothelial cells (HUVEC); actives raise or lower the signal. The method, boiled down:
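Human umbilical vein endothelial cells (3C system) exposed to chemicals for 24 h; MCP-1 quantified by ELISA against the DMSO baseline with bidirectional fitting, and parallel SRB staining used to assess cytotoxicity.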

Read-out in assay [9]: Monocyte Chemoattractant Protein-1 (MCP1), CCL2 (gene 6347)
Nature of the assay: BSK_4H_MCP1: BioMAP Diversity Plus: 4H Assay for Monocyte Chemoattractant Protein-1 (MCP1) Biomarker Activity (AID 2283018). The conditions noted are these: primary human endothelial cells (HUVEC); actives raise or lower the signal. An outline of the steps: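 Human umbilical vein endothelial cells (4H system) dosed with chemical; MCP-1 measured by ELISA 24 h after dosing. Bidirectional curve fitting against DMSO negative control as baseline; parallel SRB total-protein staining tracks overt cytotoxicity.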

Read-out in assay [10]: Human Leukocyte Antigen - DR isotype (HLADR), HLA-DRA (gene 3122)
Briefly: BSK_3C_HLADR: BioMAP Diversity Plus: 3C Assay for Human Leukocyte Antigen - DR isotype (HLADR) Biomarker Activity (AID 2283019). The conditions noted are these: primary human endothelial cells (HUVEC); actives raise or lower the signal. The method, boiled down: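 HUVEC monoculture, HLA-DR measured by ELISA 24 h after chemical dosing. Fitted bidirectionally against DMSO baseline; parallel SRB staining assessed cytotoxicity, with 3C proliferation read by SRB at 48 h.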

Read-out in assay [11]: Interleukin-8 (IL8), CXCL8 (gene 3576)
Nature of the assay: BSK_3C_IL8: BioMAP Diversity Plus: 3C Assay for Interleukin-8 (IL8) Biomarker Activity (AID 2283020). The conditions noted are these: primary human endothelial cells (HUVEC); actives raise or lower the signal. The method, boiled down:
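Primary human umbilical vein endothelial cells (3C system) were exposed to test chemical for 24 h, then IL-8 was quantified by ELISA. Responses were fitted bidirectionally against DMSO vehicle as baseline.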

Read-out in assay [12]: Monokine induced gamma interferon (MIG), CXCL9 (gene 4283)
Nature of the assay: BSK_3C_MIG: BioMAP Diversity Plus: 3C Assay for Monokine induced gamma interferon (MIG) Biomarker Activity (AID 2283021).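 For AC50: MIG protein level measured by immunoassay in the treated endothelial cultures.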 The conditions noted are these: primary human endothelial cells (HUVEC); actives raise or lower the signal. The method, boiled down: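 Primary human umbilical vein endothelial cells in the 3C system were exposed to chemical for 24 h, after which MIG was quantified by ELISA. Activity was fitted bidirectionally against DMSO as negative control and baseline.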

The nature of assay [13]: BSK_3C_Proliferation: Cell Proliferation Assessment in the BioMAP Diversity Plus: 3C Assay (AID 2283006).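 For AC50: potency may reflect either rise or fall in cell number versus DMSO.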 To be noted: primary human endothelial cells (HUVEC). The method, boiled down:
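Human umbilical vein endothelial cells were grown sub-confluent and exposed to chemical for 48 h, then fixed with 10% TCA and stained with 0.1% sulforhodamine B; absorbance at 560 nm gave relative cell number, fitted bidirectionally against DMSO baseline.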

Assay [14] deals with human Thyroid Receptor alpha (THRa1), THRA (gene 7067) (UniProt P10827). Briefly: ATG_THRa1_TRANS: Attagene TRANS-FACTORIAL HepG2 Assay for human Thyroid Receptor alpha (THRa1) (AID 2283014; active = hit-call score of the fitted dose curve at least 0.9, where 1 is the maximum). An outline of the steps: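 HepG2 cells transiently transfected with chimeric NR-Gal4 and GAL4-UAS reporter units, dosed 24 h. Reporter mRNA quantified by RT-PCR, fluorescent labeling, HpaI digestion and capillary electrophoresis; gain-of-signal fit versus DMSO.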

Assay [15] deals with human Retinoic Acid Receptor beta (RARb), RARB (gene 5915) (UniProt P10826). Briefly: ATG_RARb_TRANS: Attagene TRANS-FACTORIAL HepG2 Assay for human Retinoic Acid Receptor beta (AID 2283004; active = hit-call score of the fitted dose curve at least 0.9, where 1 is the maximum). An outline of the steps: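 HepG2 cells were transiently transfected with GAL4-UAS reporter units that report activity of exogenous chimeric NR-Gal4 proteins, then exposed to compound for 24 h. Reporter mRNA was quantified by RT-PCR with capillary electrophoresis fluorescence, as gain of signal over DMSO.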

Assay [16] concerns the target human Retinoic Acid Receptor gamma (RARg), RARG (gene 5916) (UniProt P13631). Nature of the assay: ATG_RARg_TRANS: Attagene TRANS-FACTORIAL HepG2 Assay for human Retinoic Acid Receptor gamma (RARg) (AID 2283009; active = hit-call score of the fitted dose curve at least 0.9, where 1 is the maximum). An outline of the steps: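 HepG2 cells transiently transfected with multiplexed reporter units expressing chimeric RARg-GAL4 and GAL4-UAS-driven reporters; 24 h compound exposure. Reporter mRNA quantified by RT-PCR with fluorescent labelling and capillary electrophoresis; gain-of-signal fitted relative to DMSO baseline.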

Assay [17] concerns the target human RAR-related Orphan Receptor beta (RORb), RORB (gene 6096) (UniProt Q92753). Nature of the assay: ATG_RORb_TRANS: Attagene TRANS-FACTORIAL HepG2 Assay for human RAR-related Orphan Receptor beta (RORb) (AID 2283010; active = hit-call score of the fitted dose curve at least 0.9, where 1 is the maximum). The method, boiled down: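 HepG2 cells were transiently transfected with multiplexed GAL4-UAS reporter units expressing chimeric nuclear receptor–GAL4 proteins, then dosed for 24 h. Reporter mRNA was quantified by RT-PCR with fluorescent labelling and capillary electrophoresis; gain of signal was fitted relative to DMSO.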

Molecules are shown by their SMILES. Inconclusive results are not listed. Activity calls are given as the source filed them. Rule for the calls, unless noted: active = hit-call score of the fitted dose curve at least 0.9, where 1 is the maximum; inactive = score below 0.9.

Chain of human Thyroid Receptor alpha (THRa1), THRA (gene 7067) (P10827 whole entry, looked up, the tested form may be a part): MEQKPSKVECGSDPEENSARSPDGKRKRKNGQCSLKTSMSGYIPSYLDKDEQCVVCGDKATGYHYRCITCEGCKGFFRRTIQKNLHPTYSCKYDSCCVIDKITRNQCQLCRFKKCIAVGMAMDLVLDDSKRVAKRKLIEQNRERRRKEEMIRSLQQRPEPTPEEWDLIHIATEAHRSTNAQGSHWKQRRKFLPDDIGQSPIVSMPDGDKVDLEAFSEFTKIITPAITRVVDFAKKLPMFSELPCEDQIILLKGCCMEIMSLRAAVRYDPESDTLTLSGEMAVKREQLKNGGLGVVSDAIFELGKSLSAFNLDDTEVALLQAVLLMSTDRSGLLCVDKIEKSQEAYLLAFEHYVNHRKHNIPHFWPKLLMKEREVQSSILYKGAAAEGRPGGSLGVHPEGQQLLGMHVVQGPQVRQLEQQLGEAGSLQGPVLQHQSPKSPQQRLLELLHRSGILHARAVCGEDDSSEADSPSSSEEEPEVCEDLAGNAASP
Chain of Retinoic acid receptor RXR-alpha (Homo sapiens) (P19793 whole entry, looked up, the tested form may be a part): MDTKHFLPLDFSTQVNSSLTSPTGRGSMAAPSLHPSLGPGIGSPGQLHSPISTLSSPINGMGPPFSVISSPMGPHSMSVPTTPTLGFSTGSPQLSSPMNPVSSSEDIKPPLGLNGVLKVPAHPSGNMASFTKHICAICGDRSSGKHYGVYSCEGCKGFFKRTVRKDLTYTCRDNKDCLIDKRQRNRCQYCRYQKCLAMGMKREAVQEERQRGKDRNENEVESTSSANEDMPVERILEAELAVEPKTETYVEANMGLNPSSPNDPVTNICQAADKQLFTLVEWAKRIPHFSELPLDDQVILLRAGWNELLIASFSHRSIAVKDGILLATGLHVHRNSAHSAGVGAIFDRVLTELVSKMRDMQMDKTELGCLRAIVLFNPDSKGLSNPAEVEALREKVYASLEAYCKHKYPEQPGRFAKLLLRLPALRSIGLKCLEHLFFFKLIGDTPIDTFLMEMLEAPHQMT
Chain of E-selectin (Homo sapiens) (P16581 whole entry, looked up): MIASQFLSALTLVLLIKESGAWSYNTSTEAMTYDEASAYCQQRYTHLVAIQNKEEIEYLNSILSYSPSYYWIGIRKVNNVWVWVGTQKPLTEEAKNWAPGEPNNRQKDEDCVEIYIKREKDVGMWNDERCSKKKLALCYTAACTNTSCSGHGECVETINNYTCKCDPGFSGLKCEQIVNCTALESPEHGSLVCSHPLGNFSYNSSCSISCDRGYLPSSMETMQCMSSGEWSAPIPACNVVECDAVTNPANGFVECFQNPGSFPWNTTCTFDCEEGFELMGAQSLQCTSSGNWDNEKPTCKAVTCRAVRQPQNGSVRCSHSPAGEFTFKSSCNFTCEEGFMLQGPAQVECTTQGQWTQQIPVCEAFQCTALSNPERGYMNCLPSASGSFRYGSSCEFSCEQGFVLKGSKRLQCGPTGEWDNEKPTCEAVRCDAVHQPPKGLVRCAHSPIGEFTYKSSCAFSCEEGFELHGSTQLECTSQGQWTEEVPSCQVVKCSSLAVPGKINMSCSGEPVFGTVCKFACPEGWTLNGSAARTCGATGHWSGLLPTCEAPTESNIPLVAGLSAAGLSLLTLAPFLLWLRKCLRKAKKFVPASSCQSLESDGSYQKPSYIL
Chain of human Retinoid X Receptor beta (RXRb), RXRB (gene 6257) (P28702 whole entry, looked up, the tested form may be a part): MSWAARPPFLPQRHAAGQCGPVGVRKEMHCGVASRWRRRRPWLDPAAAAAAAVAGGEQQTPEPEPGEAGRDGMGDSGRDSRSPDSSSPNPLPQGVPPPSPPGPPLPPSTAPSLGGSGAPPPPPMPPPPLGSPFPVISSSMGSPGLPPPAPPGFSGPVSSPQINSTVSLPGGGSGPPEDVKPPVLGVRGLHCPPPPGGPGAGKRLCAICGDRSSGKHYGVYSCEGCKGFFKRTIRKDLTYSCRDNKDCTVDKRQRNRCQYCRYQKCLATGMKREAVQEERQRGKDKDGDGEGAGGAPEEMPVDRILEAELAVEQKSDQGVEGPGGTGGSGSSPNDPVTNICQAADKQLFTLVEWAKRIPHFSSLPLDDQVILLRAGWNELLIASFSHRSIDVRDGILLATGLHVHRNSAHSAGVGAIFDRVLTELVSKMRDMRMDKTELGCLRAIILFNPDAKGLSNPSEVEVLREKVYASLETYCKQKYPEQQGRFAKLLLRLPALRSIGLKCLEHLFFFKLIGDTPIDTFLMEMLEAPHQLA
Chain of Nuclear receptor subfamily 1 group I member 2 (Homo sapiens) (O75469 whole entry, looked up, the tested form may be a part): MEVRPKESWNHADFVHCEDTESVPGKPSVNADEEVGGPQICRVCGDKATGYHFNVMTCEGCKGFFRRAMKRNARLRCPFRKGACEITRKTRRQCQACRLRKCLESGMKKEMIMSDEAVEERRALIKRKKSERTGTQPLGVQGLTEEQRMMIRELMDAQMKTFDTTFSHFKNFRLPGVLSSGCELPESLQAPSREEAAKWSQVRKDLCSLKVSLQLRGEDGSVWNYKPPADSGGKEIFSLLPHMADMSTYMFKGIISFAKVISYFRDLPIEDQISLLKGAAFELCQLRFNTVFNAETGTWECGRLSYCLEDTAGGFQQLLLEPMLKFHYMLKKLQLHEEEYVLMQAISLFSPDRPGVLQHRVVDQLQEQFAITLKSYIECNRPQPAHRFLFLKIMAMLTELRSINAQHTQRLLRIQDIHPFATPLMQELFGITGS
Chain of Peroxisome proliferator-activated receptor gamma (Homo sapiens) (P37231 whole entry, looked up, the tested form may be a part): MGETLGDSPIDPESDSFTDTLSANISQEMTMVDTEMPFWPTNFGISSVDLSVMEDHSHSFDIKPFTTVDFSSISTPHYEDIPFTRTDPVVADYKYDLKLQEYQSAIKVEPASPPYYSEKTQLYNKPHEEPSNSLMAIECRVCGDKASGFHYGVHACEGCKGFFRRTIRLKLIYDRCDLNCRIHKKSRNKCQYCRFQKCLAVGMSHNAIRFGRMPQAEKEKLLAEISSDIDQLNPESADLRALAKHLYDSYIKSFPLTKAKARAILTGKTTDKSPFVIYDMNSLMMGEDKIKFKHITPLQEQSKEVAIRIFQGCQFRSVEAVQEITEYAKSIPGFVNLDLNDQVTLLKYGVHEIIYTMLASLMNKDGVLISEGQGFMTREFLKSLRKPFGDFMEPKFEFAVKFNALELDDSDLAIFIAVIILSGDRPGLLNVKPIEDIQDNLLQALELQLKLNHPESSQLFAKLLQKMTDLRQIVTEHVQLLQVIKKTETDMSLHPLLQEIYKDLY
Chain of human Retinoic Acid Receptor beta (RARb), RARB (gene 5915) (P10826 whole entry, looked up, the tested form may be a part): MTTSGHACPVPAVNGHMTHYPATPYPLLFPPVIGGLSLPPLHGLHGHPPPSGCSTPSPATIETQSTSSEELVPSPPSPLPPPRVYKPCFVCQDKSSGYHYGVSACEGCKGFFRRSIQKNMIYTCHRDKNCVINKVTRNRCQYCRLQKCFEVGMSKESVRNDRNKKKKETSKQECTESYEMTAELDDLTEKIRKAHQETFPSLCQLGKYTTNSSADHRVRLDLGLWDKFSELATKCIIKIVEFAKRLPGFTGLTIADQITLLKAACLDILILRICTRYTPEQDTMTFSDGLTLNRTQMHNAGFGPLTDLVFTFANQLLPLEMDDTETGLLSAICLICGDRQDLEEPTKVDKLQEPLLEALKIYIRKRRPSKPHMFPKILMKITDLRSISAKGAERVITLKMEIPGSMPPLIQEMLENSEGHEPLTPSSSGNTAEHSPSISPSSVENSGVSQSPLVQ
Chain of human Retinoic Acid Receptor gamma (RARg), RARG (gene 5916) (P13631 whole entry, looked up, the tested form may be a part): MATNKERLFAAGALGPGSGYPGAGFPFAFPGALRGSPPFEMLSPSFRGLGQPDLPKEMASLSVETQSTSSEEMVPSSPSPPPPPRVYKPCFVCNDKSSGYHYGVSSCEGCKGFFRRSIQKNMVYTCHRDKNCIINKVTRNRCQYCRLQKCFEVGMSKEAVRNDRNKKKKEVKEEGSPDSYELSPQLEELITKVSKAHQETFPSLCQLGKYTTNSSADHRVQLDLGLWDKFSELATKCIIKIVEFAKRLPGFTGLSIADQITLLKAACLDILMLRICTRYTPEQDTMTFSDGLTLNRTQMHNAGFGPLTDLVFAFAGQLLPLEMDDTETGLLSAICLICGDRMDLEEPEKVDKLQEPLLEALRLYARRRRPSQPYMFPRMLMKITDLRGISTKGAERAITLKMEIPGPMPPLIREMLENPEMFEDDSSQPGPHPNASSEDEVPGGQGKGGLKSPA
Chain of human RAR-related Orphan Receptor beta (RORb), RORB (gene 6096) (Q92753 whole entry, looked up, the tested form may be a part): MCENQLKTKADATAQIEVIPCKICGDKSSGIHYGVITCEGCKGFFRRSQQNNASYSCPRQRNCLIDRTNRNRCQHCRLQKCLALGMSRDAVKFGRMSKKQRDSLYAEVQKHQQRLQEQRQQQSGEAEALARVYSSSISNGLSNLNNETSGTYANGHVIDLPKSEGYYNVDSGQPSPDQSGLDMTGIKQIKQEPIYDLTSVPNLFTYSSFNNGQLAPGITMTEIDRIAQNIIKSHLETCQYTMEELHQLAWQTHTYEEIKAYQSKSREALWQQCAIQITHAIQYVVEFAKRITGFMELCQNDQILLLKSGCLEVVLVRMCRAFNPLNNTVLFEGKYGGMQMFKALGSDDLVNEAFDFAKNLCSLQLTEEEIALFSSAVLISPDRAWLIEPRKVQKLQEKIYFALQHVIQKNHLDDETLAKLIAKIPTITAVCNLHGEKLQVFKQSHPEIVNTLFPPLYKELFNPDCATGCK

In the case of `N#CC(Br)Br`, the result in assay [1], in [2], in [3], in assay [4], in [5] and in [6] was inactive. Further, the outcome in assay [7], in assay [8], in [9], in [10], in assay [11] and in assay [12] was inactive.
In the case of `[O-][Cl+]O`, the result in [1], in assay [13], in assay [3], in [5], in [14] and in assay [6] was inactive. Further, the outcome in [7], in assay [8], in assay [9], in assay [10], in assay [11] and in assay [12] was inactive.
Turning to `OCCCBr`, the result in assay [1], in [13], in assay [3], in [5], in assay [14] and in assay [6] was inactive. Besides, the result in assay [7], in [8], in assay [9], in [10], in assay [11] and in assay [12] was inactive.
For `CC(C)(C)OOC(C)(C)CCC(C)(C)OOC(C)(C)C`, the outcome in [1], in assay [13], in assay [3], in [4], in assay [6] and in assay [7] was inactive. Moreover, the outcome in [8], in [9], in [10], in assay [11] and in assay [12] was inactive. Besides, the AC50 is 24.7 µM (active) in assay [15] and 16.4 µM (active) in [5].
As for `ClCCOCCCl`, the outcome in assay [1], in assay [2], in assay [3], in assay [16], in assay [4] and in [5] was inactive. In addition, the result in [14], in [6], in assay [7], in assay [8], in assay [9] and in [10] was inactive. Further, the result in assay [11] and in [12] was inactive.
As for `COC(=O)c1ccccc1N`, the result in [1], in assay [17], in assay [5], in [14], in assay [6] and in assay [7] was inactive. Besides, the result in assay [8], in assay [9], in assay [10], in [11] and in [12] was inactive.
`Oc1ccc2ccc3cccc4ccc1c2c34`: the AC50 in [1] is 31.8 µM (active); in assay [13] it was 24.6 µM (active); in assay [3], 33.4 µM (active); in [5], 43.3 µM (active); in [6] it was 29.9 µM (active); in assay [7] it was 32.4 µM (active). Also, the AC50 is 29.7 µM (active) in assay [8]; 14.2 µM (active) in assay [9]; 26.6 µM (active) in assay [10]; 32.8 µM (active) in [11]; 37.6 µM (active) in assay [12]. Besides, the molecule was classed as inactive in assay [15], in assay [16] and in assay [4].
